High-throughput results: PubChem, several laboratories
In the library only some 1.5% were active in any assay of this set; here they are far more common.
RAD52 anneal inh – RAD52 (human) annealing inhibition; P43351; AID 651710; 360,000 compounds, 0.46% hits; inhibition, % at 18.7 µM; recombinant RAD52 DNA annealing, FRET fluorescence;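 active = every replicate showing at least 50% inhibition; inconclusive = mean inhibition at least 50% but not in every replicate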
Target sequence (P43351 whole entry, looked up): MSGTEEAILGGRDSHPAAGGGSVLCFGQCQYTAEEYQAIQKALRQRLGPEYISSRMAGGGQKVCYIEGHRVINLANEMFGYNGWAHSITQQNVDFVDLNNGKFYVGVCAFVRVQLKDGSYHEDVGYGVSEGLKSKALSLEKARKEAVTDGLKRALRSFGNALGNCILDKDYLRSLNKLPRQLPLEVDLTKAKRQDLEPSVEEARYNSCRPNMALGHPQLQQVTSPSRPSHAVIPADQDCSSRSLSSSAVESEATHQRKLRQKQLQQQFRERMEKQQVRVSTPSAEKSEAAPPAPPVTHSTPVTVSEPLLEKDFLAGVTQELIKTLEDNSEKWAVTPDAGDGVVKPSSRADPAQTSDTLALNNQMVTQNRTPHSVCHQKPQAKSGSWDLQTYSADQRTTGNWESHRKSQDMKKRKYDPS
FID counter – displaces DNA intercalator in HCV helicase counter-screen; DNA fluorescent intercalator displacement, fluorescence; inhibition, % at 7.9 µM; 290,000 compounds, 0.17% hits; AID 1845; in the data active = inhibition above about 37%;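 note: 0% = vehicle and 100% = reference compound; higher means more ethidium bromide displaced from hairpin DNA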
Glyco luc inh – N-linked glycosylation inhibition; D54 ERlucT glycosylation luciferase reporter, 24 h; percent of 100 nM tunicamycin response; reporter increase, % at 12.5 µM; 360,000 compounds, 0.23% hits; AID 588692;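 active = mean luciferase reporter signal, scaled so untreated is 0 and the glycosylation-blocking control 100, at or above a set limit in every replicate; inconclusive = mean reaches the limit but not every replicate does; inactive = mean below the limit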;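 note: luciferase carries N-glycosylation sites so blocking glycosylation raises the light; 0% = median of neutral control wells and 100% = median of 100 nM tunicamycin wells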
RAD54 inh – inhibitors of human RAD54 branch migration | Q92698 | inhibition, % at 10.4 µM | RAD54 Holliday junction branch migration, FAM/BHQ fluorescence | AID 602329 | 360,000 compounds, 0.14% hits;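 active = mean normalized replicate activity at least 40 and at least half of replicates scoring 40 or more; inconclusive = only one of the two criteria met; inactive = mean below 40 and under half of replicates reaching 40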;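 note: 0% = median of neutral control wells and 100% = median of positive control wells; inhibitors cause a drop in the FAM fluorescence signal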
NRP1-CendR mod – modulators of CendR peptide binding to human neuropilin-1; O14786; FAM-RPARPAR peptide binding to NRP-1, fluorescence polarization; inhibition, % at 25 µM; 360,000 compounds, 0.85% hits; AID 602438;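 active = inhibition or corrected inhibition above about 18%, plus a signal ratio from 0.5 to 1.5, limit read from the data, passing the limit was not always enough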
miR-122 sensor – inhibitors of miR-122 in Huh7 cells | activation (reporter increase), % at 12.5 µM | Huh7 miR-122 Renilla luciferase sensor, 48 h; neutral wells = 0, positive control = 100 | 340,000 compounds, 0.3% hits | AID 602342;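 active = mean replicate activation score at least 90 and every replicate individually at or above 90; inconclusive = only one of the two criteria met; inactive = neither criterion met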;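 note: higher luciferase means less miR-122 activity so hits act as miR-122 inhibitors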
* = called active by the depositor; ? = inconclusive; . = not tested or not shown; [ ] = remark or other dose.

SMILES	RAD52 anneal inh	FID counter	Glyco luc inh	RAD54 inh	NRP1-CendR mod	miR-122 sensor
Cc1nc(SCc2ccc(C(=O)O)cc2)nc2c1CCCC2	-3.7	-30.0	3.8	.	41.8*	1.2
COc1ccc(S(=O)(=O)Nc2ccc3c(c2)C(=O)N([C@@H](C)CO)C[C@@H](C)[C@H](CN(C)Cc2ccc(C(=O)Nc4ccccc4N)cc2)OCCCC[C@@H](C)O3)cc1	55.3*	.	.	-2.5	.	8.2[16.7 µM]
COC(=O)C[C@@H]1CC[C@@H]2[C@H](COc3ccc(NC(=O)Nc4cccc(Cl)c4)cc3C(=O)N2C)O1	-9.1	.	.	2.4	.	-8.8[16.7 µM]
CCN(CCO)c1ncnc2onc(-c3ccc(F)cc3)c12	-3.8	-5.0	-0.4	-7.3	7.8	-7.7
COc1cc(/C=N/N=C2/C(=O)Nc3ccccc32)cc(OC)c1O	.	2.8	4.5	.	24.7*	.
Cc1nc(CSc2ccc(Cl)cc2)cs1	-1.4	-5.6	-1.3	9.5	1.5	-0.7
COc1ccc2c3c([nH]c2c1)[C@@H](CO)N(C(=O)C1CCC1)CC31CN(C)C1	0.8	.	.	.	.	.
COc1ccc(CN2CC3(C2)CN(C(=O)CN(C)C)[C@@H](CO)c2[nH]c4cc(OC)ccc4c23)cc1	67.5*	.	.	.	.	.
O=C(NNC(=O)c1ccccc1Cl)c1cccnc1	-14.5	-7.5	-0.6	-1.6	22.8*	-1.2
FC(F)(F)C1=Nc2cccc3cccc(c23)N1	-11.0	.	0.0	.	38.4*	.
Cc1ccc(N(CC(=O)NCc2ccc(F)cc2)C(=O)c2csnn2)c(C)c1	-4.0	-17.1	-0.2	.	2.2	.
FC(F)(F)c1cc(C(F)(F)F)c2ccc(Oc3ccccc3)nc2n1	.	-1.0	-1.2	2.9	32.6*	-0.7
O=C(COc1ccc2ccc(=O)oc2c1)Nc1ccc(N2CCCCC2)cc1	66.0*	.	-1.9	0.2	13.9	1.8
O=Cc1ccc(-c2ccccc2C(=O)O)o1	-9.8	9.6	-0.7	.	34.6*	.
C[C@H]1CN([C@@H](C)CO)C(=O)c2cc(C#CC3CCCCC3)cnc2O[C@@H]1CN(C)Cc1ccncc1	5.1	.	.	1.1	.	-5.0[16.7 µM]
CC(C)NC(=O)N(C)C[C@@H]1Oc2ccc(NC(=O)CCC(F)(F)F)cc2CC(=O)N([C@H](C)CO)C[C@@H]1C	-9.7	.	.	-27.3	.	-4.2[16.7 µM]
Cn1nc([N+](=O)[O-])c(C(C#N)c2nc3ccccc3n2C)c(Cl)c1=O (configuration not stated)	.	-4.5	6.8	.	27.7*	.
COc1ccccc1NC(=O)N[C@@H]1CC[C@@H](CC(=O)N2CCC(Cc3ccccc3)CC2)O[C@H]1CO	-2.6	.	.	2.8	.	.
COc1ccc(C#Cc2ccc3c(c2)[C@@H]2[C@@H](CCN2S(=O)(=O)c2ccc(OC)cc2)[C@H](CO)N3C)cc1	-4.4	.	.	15.2	.	52.4[16.7 µM]
COc1ccc(/C=N/NC(=O)c2ccccc2Cl)cc1CSc1nc2ccccc2s1	.	-3.6	13.2	-4.7	31.3*	32.8
Cc1nc2ccc(S(=O)(=O)Nc3ccccc3C)cc2s1	-5.1	-14.4	5.2	.	9.0	127.5*
CCOC(=O)CC(=O)Nc1ncnc2c1C(c1ccccc1)c1c(ccc3ccccc13)O2 (configuration not stated)	-31.9	.	-2.4	-6.1	23.7*	-1.7
COc1ccc(CNC(=O)C[C@H]2C[C@@H]3c4cc(NS(C)(=O)=O)ccc4O[C@@H]3[C@H](CO)O2)cc1	-0.2	.	.	3.6	.	3.8[16.7 µM]
COc1cccc2[nH]c3c(=O)[nH]cnc3c12	-13.2	-7.7	2.0	-4.1	-8.4	-16.2
O=C1CC/C=C\C[C@@H](CC(=O)N(CCO)Cc2ccccc2)C(=O)NCCO1	-11.7	.	-0.3	-2.0	25.7*	-12.5
SMILES	RAD52 anneal inh	FID counter	Glyco luc inh	RAD54 inh	NRP1-CendR mod	miR-122 sensor
Cc1cc(N2CCOCC2)c2c(N)cc(C)c(C)c2n1	.	-0.5	-3.9	19.8	22.4*	1.8
COc1ccc(C/C(C)=N/NC(=S)Nc2ccc(Cl)cc2)cc1	-20.8	-1.4	-0.4	-2.6	41.3*	8.8
COc1ccccc1C#Cc1ccc([C@H]2[C@H](CO)N3CCCCN(C(=O)C4CCCC4)C[C@@H]23)cc1	55.7*	.	.	-0.9	.	1.4[16.7 µM]
Cc1noc(C)c1NC(=O)Nc1ccc2c(c1)CC(=O)N([C@@H](C)CO)C[C@H](C)[C@@H](CN(C)Cc1ccc(Cl)c(Cl)c1)O2	20.0	.	.	-6.6	.	108.8*[16.7 µM]
Cc1ccc(NC(=O)[C@H](CC(C)C)NC(=O)[C@@H]2Cc3ccccc3CN2)cc1	-14.6	7.3	0.3	-5.9	21.2*	-9.4
c1ccc(-c2nc(C3CCCCC3)c3ccccc3n2)cc1	-9.6	.	0.1	-16.4	3.3	.
Cc1cc(NC(=O)CSc2nc3sc(C)c(C)c3c(=O)n2C2CCCC2)no1	-3.5	2.1	27.4*	6.1	-2.4	-5.1
Cc1ccc(NC(=S)N2CCCC(c3nc4ccccc4[nH]3)C2)cc1 (configuration not stated)	-4.3	2.7	2.6	.	3.5	.
CC(C)c1ccc(S(=O)(=O)N2CCN(C(=O)CN3C(=O)c4ccccc4C3=O)CC2)cc1	-122.1	.	1.0	1.7	30.1*	0.9
CCNC(=O)C[C@@H]1CC[C@H]2[C@@H](COC[C@H](O)CN2Cc2ccncc2)O1	-2.6	.	.	-17.4	.	-1.3[16.7 µM]
O=C(O)C[C@H]1C=C[C@@H](NC(=O)CCN2CCCCC2)[C@@H](CO)O1	-3.4	.	.	.	.	.
C[C@@H]1CN([C@@H](C)CO)C(=O)Cc2cc(NS(=O)(=O)c3ccc(F)cc3)ccc2O[C@@H]1CN(C)Cc1ccc(-c2ccccc2)cc1	.	.	.	.	.	3.5[16.7 µM]
COc1ccc2c3c(n(C)c2c1)[C@@H](CO)N(C(=O)Nc1ccc(F)cc1)CC31CN(Cc2ccccc2F)C1	-34.3	.	.	.	.	.
COc1ccc(CN(C)C(=O)c2cc(S(=O)(=O)NCc3ccccc3)ccc2C)c(OC)c1	-8.4	.	-1.6	.	5.8	.
C[C@H](NC(=O)[C@H]1[C@H](CO)[C@H]2Cn3c(ccc(C4=CCCCC4)c3=O)[C@@H]1N2)c1ccccc1	-9.1	.	.	9.0	.	0.6[16.7 µM]
COc1ccc(C(=O)NCc2cccs2)cc1S(=O)(=O)N1CCOCC1	-9.6	-10.3	2.7	-4.2	3.4	0.1
COc1ccc(Cl)cc1S(=O)(=O)Nc1ccc2c(c1)n(C)c(=O)n2C	-19.9	-18.6	58.3*	14.1	16.2	.
